Measured values reported in the supplement of paper PMC8183993.
Values joined by “and” are separate entries in the source; they are usually repeats but may differ in a detail not shown here. Equal entries are not always repeated. Structures can show the parent of a compound that is named as a salt. ± gives the standard deviation of the averaged measurements. In all, about 3,200 compounds were measured (“nuclei count (viability) relative to DMSO”: median about 99, lowest 2% from about 16 on). Shown is part of a subset that was picked to be rich in the lowest values.

These compounds were tested on U2OS (assay: nuclei count (viability) relative to DMSO (% of DMSO); higher = more viable cells). Settings: 10 µM; 24 h.
Experimental: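 Primary image-based screen in U2OS cells: compounds at 10 uM for 24 h, then a 1 h o-propargyl-puromycin (OPP) pulse, click labelling, and high-throughput microscopy. Mean cytoplasmic OPP intensity and nuclei count were normalised to DMSO wells within each plate (DMSO = 100) and averaged over triplicate plates.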

Structure (SMILES)	nuclei count
C/C=C1\NC(=O)[C@H]2CSSCC/C=C/[C@H](CC(=O)N[C@H](C(C)C)C(=O)N2)OC(=O)[C@H](C(C)C)NC1=O [Romidepsin (FK228 ,depsipeptide)]	8.81
CC#CCOC(=O)C1=CCCN(C)C1 [Arecaidine but-2-ynyl ester tosylate]	101
CNC(=O)c1cc(Oc2ccc(NC(=O)Nc3cc(C(C)(C)C)nn3-c3ccc4ncccc4c3)c(F)c2)ccn1 [DCC-2036 (Rebastinib)]	70.1
NC(=O)c1ccncc1 [Isonicotinamide]	99.6
O=C(/C=C/c1ccc2ccccc2n1)c1ccncc1	11.3
C=CC(=O)c1ccc2ccccc2c1	105
COC(=O)C1=C(C)NC(C)=C(C(=O)OCCSc2ccccc2)C1C (stereo not drawn)	97.8
CCS(=O)(=O)N1CCC[C@@H]2CN3CCc4cc(OC)ccc4[C@@H]3C[C@@H]21	101
CC1=CC(=O)c2ccccc2C1=O [Menadione]	54.1
O=C1c2ccccc2C(=O)c2c1ccc(O)c2O [Alizarin]	89.7
CC[C@H](C)[C@H](N)C1=N[C@H](C(=O)N[C@@H](CC(C)C)C(=O)N[C@H](CCC(=O)[O-])C(=O)N[C@H](C(=O)N[C@H]2CCCCNC(=O)[C@H](CC(N)=O)NC(=O)[C@@H](CC(=O)[O-])NC(=O)[C@H](Cc3cnc[nH]3)NC(=O)[C@@H](Cc3ccccc3)NC(=O)[C@H]([C@@H](C)CC)NC(=O)[C@@H](CCCN)NC2=O)[C@@H](C)CC)CS1.[Zn+2] [Bacitracin zinc]	109
CC(C)NCC(O)COc1ccc(COCCOC(C)C)cc1 (racemic) [(±)-Bisoprolol hemifumarate]	102
C[C@H](NC(=O)/C(C#N)=C/c1cccc(Br)n1)c1ccccc1	7.49 ± 1.2
C[C@H](NC(=O)/C(C#N)=C/c1ccc(O)c(O)c1)c1ccccc1 [Tyrphostin B44, (+) enantiomer]	93.4
N#C/C(=C\c1ccc(O)c(O)c1)C(=O)NCc1ccccc1	102 and 98.5
CCC[C@H](NC(=O)/C(C#N)=C/c1cccc(Br)n1)c1ccccc1	5.45
N#C/C(=C\c1ccc(O)c(O)c1)C(=O)Nc1ccccc1	83.4
CC(C)c1cccc(=O)c(O)c1 [Hinokitiol]	87.3
CCC(C)[C@H](NS(=O)(=O)c1cccc2ccccc12)C(=O)N[C@H](C=O)Cc1c[nH]c2ccccc12 (stereo partly drawn)	90.3
CNC(=O)CN(CCN(CCN(CC(=O)O)CC(=O)NC)CC(=O)O)CC(=O)O.O.[Gd] [Gadodiamide (Omniscan)]	101
Cc1ccccc1C(=O)Nc1ccc(C(=O)N2CCCC(N(C)C)c3ccccc32)cc1 (stereo not drawn) [Mozavaptan]	41.2

Structure (SMILES)	nuclei count
N[C@@H](CS(=O)O)C(=O)O [L-Cysteinesulfinic acid]	102
CC1=NN(c2ccc(C)c(C)c2)C(=O)/C1=N\Nc1cccc(-c2cccc(C(=O)O)c2)c1O	98.3
C=CC(=O)Nc1cccc(Nc2nc(Nc3ccc(Oc4ccnc(C(=O)NC)c4)cc3)ncc2F)c1	63.4
C=CC(=O)Nc1cccc(Sc2nc(Nc3ccc(N4CCN(C)CC4)cc3)ncc2Cl)c1	13.6
C=CC(=O)Nc1cccc(Oc2nc(Nc3ccc(N4CCN(C)CC4)cc3)ncc2Cl)c1	6.24
CCC(=O)Nc1cccc(Oc2nc(Nc3ccc(N4CCN(C)CC4)cc3OC)ncc2Cl)c1	94.6
C=CC(=O)Nc1ccc2ncnc(Nc3cccc(Br)c3)c2c1	79.2 ± 4.8
C=CC(=O)Nc1cccc(Oc2nc(Nc3ccc(N4CCN(C)CC4)cc3OC)ncc2Cl)c1	107
NC1CCN(c2cccc(Cl)n2)CC1	103
COC(=O)C1=C(C)NC(C)=C(C(=O)NCCCN2CCC(c3ccccc3)(c3ccccc3)CC2)C1c1ccc([N+](=O)[O-])cc1 (stereo not drawn)	55.1
O=C(O)CCc1ccc(NCc2cccc(Oc3ccccc3)c2)cc1	90.2
COC(C)(C)CCCC(C)C/C=C/C(C)=C/C(=O)O (stereo not drawn) [Methoprene acid]	105
COc1ccc(CN2C(=O)C(=O)c3cc(OC(F)(F)F)ccc32)cc1	17.3
O=[N+]([O-])c1ccc2c(c1)S(=O)(=O)C=C2 [Stattic]	14.1
O=C1Nc2ccc([N+](=O)[O-])cc2C1=O [5-Nitroisatin]	99
CS(=O)(=O)Nc1ccc([N+](=O)[O-])cc1Oc1ccccc1 [Nimesulide]	103 ± 6.9
CCCC[P+](CCCC)(CCCC)Cc1ccc(NC(=O)C(Cc2ccc3ccccc3c2)NC(=NC2CCCCC2)NC2CCCCC2)cc1 (stereo not drawn)	94.1
CC(C)C[C@H](NC(=O)[C@@H](O)[C@H](N)Cc1ccccc1)C(=O)O [Bestatin]	94.4
CC(C)C[C@H](NC(=O)[C@H](Cc1ccccc1)NC(=O)c1cnccn1)B(O)O [Bortezomib (Velcade)]	7.65
Nc1nc(NCCc2ccc(O)cc2)nc2nc(-c3ccco3)nn12	114
CCCOc1ccn2c(C(C)=O)cc(-c3ccccc3S(C)(=O)=O)c2c1	96.4

Structure (SMILES)	nuclei count
Cc1cc(=O)n(C)c2cc(N3C(=O)CC[C@H](NS(=O)(=O)CC(C)C)[C@H]3c3ccc(Cl)cc3)ccc12	104
COCCCN1CCC(NC(=O)c2cc(Cl)c(N)c3c2OCC3)CC1 [Prucalopride]	103
O=C1NCCN1c1ncc([N+](=O)[O-])s1 [Niridazole]	90.4
O=c1[nH]nc(Sc2ncc([N+](=O)[O-])s2)n1-c1ccc2c(c1)OCCO2	6.42 ± 2.8
O=c1nc2ccccc2c2n1CC(CN1CCN(c3ccccc3)CC1)N2 (stereo not drawn)	100
COc1cc2c(cc1OC)CN(CCc1ccc(NC(=O)c3cc(OC)c(OC)cc3NC(=O)c3cnc4ccccc4c3)cc1)CC2 [Tariquidar]	96.8
CCCCC/C=C/C=C1/C(=O)C=C[C@@H]1C/C=C\CCCC(=O)O [15-Deoxy-D12,14-prostaglandin J2]	85.6
O=C(Nc1ccccc1-c1cn2c(CN3CCNCC3)csc2n1)c1cnc2ccccc2n1	12.2
O=[N+]([O-])c1cccc2c(Br)[nH]nc12 [3-Bromo-7-nitroindazole]	102
CCC(=O)OCN1C(=O)C=CC1=O	109
CN(CCOc1ccc(-c2ccc3c(c2)OCO3)cc1C(C)(C)C)CC(=O)O	98
COC[C@H](NC(=O)c1cnc(C)s1)C(=O)N[C@@H](COC)C(=O)N[C@@H](Cc1ccccc1)C(=O)[C@@]1(C)CO1 [Oprozomib (ONX 0912)]	11.1
COC(=O)[C@H](Cc1ccccc1)NC(=O)[C@@H](N)CC(=O)O [Aspartame]	108
O=C(CCc1ccc(O)cc1)c1c(O)cc(O)cc1O[C@@H]1O[C@H](CO)[C@@H](O)[C@H](O)[C@H]1O [Phlorizin (Phloridzin)]	82.5
Oc1cc2c(c(Cl)c1O)CCNCC2c1ccccc1 (stereo not drawn)	91.2
O=C1CCc2c(ccc3ccccc23)O1 [Splitomicin]	104 ± 5.1
CCCC[C@@H](C=O)NC(=O)[C@H](CC(C)C)NC(=O)OCc1ccccc1 [Calpeptin]	102 ± 1.9
CC(C)C[C@@H](C=O)NC(=O)[C@H](CC(C)C)NC(=O)[C@H](CC(C)C)NC(=O)OCc1ccccc1	10.9 and 7.59
CC(NC(=O)C(Cc1ccccc1)NC(=O)OCc1ccccc1)C(=O)CF (stereo not drawn)	95
CC1C(=O)OC2C(O)C34C5CC(C(C)(C)C)C36C(OC(=O)C6O)OC4(C(=O)O5)C12O (stereo not drawn) [Ginkgolide B]	95
NCCCCCc1c[nH]cn1 [Impentamine dihydrobromide]	90.5

Structure (SMILES)	nuclei count
CN(Cc1ccccc1)C(=O)[C@H](Cc1ccc2ccccc2c1)NC(=O)[C@@H]1CCCN1C(=O)Nc1ccccc1[N+](=O)[O-]	100
OC(c1cc(C(F)(F)F)nc2c(C(F)(F)F)cccc12)C1CCCCN1 (stereo not drawn) [Mefloquine hydrochloride]	10.7
Oc1ccc(OC2CCCCO2)cc1 (stereo not drawn) [Deoxyarbutin]	91.1
COC(=O)[C@@H]1CC2=CC(=O)CC[C@]2(C)[C@@]23O[C@@H]2C[C@@]2(C)[C@@H](CC[C@@]24CCC(=O)O4)[C@H]13 [Eplerenone]	104 ± 3.6
Cc1cc(Nc2ncc(Cl)c(Nc3ccccc3S(=O)(=O)C(C)C)n2)c(OC(C)C)cc1C1CCNCC1 [Ceritinib (LDK378)]	14.7
CC(C)Oc1cc(Nc2nc(N[C@@H](C)c3ccc(F)cn3)ncc2Cl)n[nH]1	52.7
Cc1cccc(C)c1NC(=O)C[N+](C)(C)C	106
CCn1nnc2c(N3CCOCC3)nc(-c3ccc(NC(=O)Nc4ccc(C(=O)N5CCN(C)CC5)cc4)cc3)nc21	77.7
CC(C)c1ccc(Cn2ccc3c4c(N)nc(NC5CC5)nc4ccc32)cc1	29.3
Cc1c(NC(=O)N2CCOCC2)ccc2c1c1ccccc1n2C(C)C	94.6
CC(C)C[C@H](NC(=O)CNC(=O)c1cc(Cl)ccc1Cl)B1OC(=O)C(CC(=O)O)(CC(=O)O)O1	11.6
CC(C)C[C@H](NC(=O)CNC(=O)c1cc(Cl)ccc1Cl)B(O)O	9.55
CC(C)C[C@H](NC(=O)[C@H](CCC(=O)O)NC(=O)CNC(=O)c1ccc(/C=C/C(=O)O)cc1)C(N)=O	97.5
N=C(N)c1ccc(N2CCN(C3CCN(CC(=O)O)CC3)CC2)cc1	104
CCCC(=O)[O-].[Na+] [Sodium butyrate]	89.2
CC1=C(/C=C/C(C)=C/C=C/C(C)=C/C(=O)O)C(C)(C)CCC1O (stereo not drawn) [4-Hydroxyretinoic acid]	101
NC(C(=O)O)c1ccc(C(=O)O)c(C(=O)O)c1 (racemic)	102
COc1cccc(-c2cc(NCc3ccc4c(c3)OCO4)nc(N)n2)c1	19.1
CC(C)[C@H]1c2ccc(F)cc2CC[C@@]1(CCN(C)CCCc1nc2ccccc2[nH]1)OC(=O)C1CC1 [NNC 55-0396 dihydrochloride]	10.5
COCC(=O)O[C@]1(CCN(C)CCCc2nc3ccccc3[nH]2)CCc2cc(F)ccc2[C@@H]1C(C)C [Mibefradil dihydrochloride]	81.7
